Records with an inconclusive call do not appear. Active and inactive are the calls of the source. The call rests on the fitted dose curve; in most records, active means well fitted curve in the direction sought with a large enough effect; inconclusive means small, poorly fitted or top-dose-only effect, or another doubt; inactive means no such curve, though single readings can be large; an effect the other way counts as inactive or inconclusive.
How the values were obtained:
[1] = Cell Viability - LYMP2-004 (AID 966); further: nearly all actives have a fitted effect of over 65% in size
Method in brief: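 Viable-cell number estimated from ATP luminescence (CellTiter-Glo) in 2500 human lymphoblastoid cells/well after 24 hr at 37 C with compound. AC50 fitted to the standard Hill equation.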

[2] = Cell Viability - LYMP2-005 (AID 967); further: series mostly up to about 92 µM
Method in brief: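 Steps: seed 2500 LYMP2-005 cells/well, incubate 5 h at 37 C, add compound, incubate 24 h at 37 C, add CellTiter-Glo, wait 30 min at RT, read luminescence. Concentration-response data fitted to Hill equation for AC50.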

[3] = Cell Viability - LYMP2-009 (AID 968); further: series mostly up to about 92 µM; nearly all actives have a fitted effect of over 55% in size
[4] = Cell Viability - LYMP2-011 (AID 969); further: nearly all actives have a fitted effect of over 60% in size
Method in brief: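 Cells seeded at 2500 per well rest 5 hr before compound addition, then incubate 24 hr at 37 C. CellTiter-Glo reagent is added for 30 min at room temperature before luminescence detection.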

[5] = Cell Viability - LYMP2-013 (AID 970); further: series mostly up to about 92 µM; nearly all actives have a fitted effect of over 55% in size
Method in brief: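 In complete culture medium, human lymphoblastoid cells were dosed for 24 hr at 37 C, with tetraoctylammonium bromide (6.4pM to 92 uM) as positive control. Viability reflects luciferase-based ATP signal; AC50 derived from concentration-response curves.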

[6] = Cell Viability - LYMP2-015 (AID 971); further: nearly all actives have a fitted effect of over 55% in size
Method in brief: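 AC50 values reflect Hill-model fits of ATP-based luminescence (CellTiter-Glo) from a human lymphoblastoid line, 2500 cells/well, treated 24 hr at 37 C.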

[7] = Cell Viability - LYMP2-017 (AID 972); further: series mostly up to about 92 µM; nearly all actives have a fitted effect of over 55% in size
Method in brief: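 In this qHTS format, lymphoblastoid cells in complete medium receive test compound for a day at 37 C before ATP content is quantified by luciferase luminescence. Reported AC50 figures come from standard Hill-equation curve fitting.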

[8] = Cell Viability - LYMP2-021 (AID 974)
Method in brief: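 In qHTS format, compounds are tested against 2500 lymphoblastoid cells per well for 24 h; viable cell number is inferred from ATP-driven luciferase light, and Hill-equation fitting yields AC50 values.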

[9] = Cell Viability - LYMP2-023 (AID 975)
Method in brief: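 In this qHTS, ATP-based luciferase luminescence (CellTiter-Glo) is quantified in human lymphoblastoid cells after 24 hr compound treatment at 37 C; tetraoctylammonium bromide serves as positive control. Concentration-response curves are Hill-fitted to give AC50.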

[10] = Cell Viability - LYMP2-025 (AID 976); further: series mostly up to about 92 µM
Method in brief: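 Luminescent ATP readout after 24 hr treatment of a human lymphoblastoid line (LYMP2-025, 2500 cells/well, 37 C). Reagent developed 30 min at room temperature; AC50 fitted with the Hill equation.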

[11] = Cell Viability - LYMP2-002 (AID 977);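 further: series mostly up to about 92 µM; compound exposure lasted 24 h at 37 °C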
Method in brief: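 Human lymphoblastoid cells (2500/well) in complete medium were preincubated 5 hr at 37 C, then exposed to compounds for 24 hr at 37 C. Intracellular ATP was read by CellTiter-Glo luminescence; AC50 came from Hill-equation concentration-response fits.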

[12] = Cell Viability - LYMP2-006 (AID 978); further: series mostly up to about 92 µM; nearly all actives have a fitted effect of over 60% in size
Method in brief: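 qHTS, 1536-well; 2500 cells/well, 5 hr 37 C; cpd 24 hr 37 C; CellTiter-Glo 30 min RT; luminescence. Tetraoctylammonium bromide pos. ctrl. AC50 via Hill eqn.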

[13] = Cell Viability - LYMP2-007 (AID 979);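 further: cells exposed to compound for 24 h before reading; nearly all actives have a fitted effect of over 60% in size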
Method in brief: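 Measured via luciferase-based ATP quantitation: lymphoblastoid cells, 24 hr compound exposure at 37 C, AC50 from Hill fits.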

[14] = Cell Viability - LYMP2-008 (AID 980); further: nearly all actives have a fitted effect of over 60% in size
Method in brief: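 Measured: ATP-dependent luminescence, proportional to viable cell number, in human lymphoblastoid cells treated 24 hr with compound in complete culture medium. Values are AC50s from Hill-equation modelling of qHTS titrations.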

[15] = Cell Viability - LYMP2-010 (AID 981); further: nearly all actives have a fitted effect of over 55% in size
Method in brief: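 This 24 hr viability screen uses LYMP2-010 lymphoblastoid cells, quantifies ATP via luciferase luminescence, and derives AC50 from Hill fits of qHTS concentration-response data.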

[16] = Cell Viability - LYMP2-012 (AID 982)
[17] = Cell Viability - LYMP2-014 (AID 983); further: series mostly up to about 92 µM; nearly all actives have a fitted effect of over 50% in size
Method in brief: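 Quantitative HTS in lymphoblastoid cells: 24 hr compound exposure, then CellTiter-Glo ATP luminescence. Positive control was tetraoctylammonium bromide, 6.4pM to 92 uM.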

[18] = Cell Viability - LYMP2-016 (AID 984); further: nearly all actives have a fitted effect of over 55% in size
Method in brief: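 qHTS, 1536-well: 2500 LYMP2-016 cells/well, 5 hr 37 C, compound added, 24 hr 37 C, CellTiter-Glo 30 min RT, luminescence. Tetraoctylammonium bromide positive control. AC50 via Hill fit.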

[19] = Cell Viability - LYMP2-018 (AID 985); further: nearly all actives have a fitted effect of over 50% in size
Method in brief: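 In this qHTS viability assay, cells are treated for 24 hr and cellular ATP is quantified by luciferase-based luminescence, with tetraoctylammonium bromide as positive control.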

Measured: outcome

C[C@@H]1[C@H](O)[C@@H](C)/C=C/C=C/C=C/C=C/C=C/C=C/C=C/[C@H](O[C@@H]2O[C@H](C)[C@@H](O)[C@H](N)[C@@H]2O)C[C@@H]2O[C@](O)(C[C@@H](O)C[C@@H](O)[C@H](O)CC[C@@H](O)C[C@@H](O)CC(=O)O[C@H]1C)C[C@H](O)[C@H]2C(=O)O
inactive: all assays above

Reference: PubChem BioAssay (NCATS)
